Measured values published in PubChem BioAssay (Tox21).
Inconclusive results are not listed. The source made the active and inactive calls. Unless noted, calls follow the shape of the dose curve; as a rule, active = well fitted curve in the direction sought with a large enough effect in the repeat runs; inconclusive = weak or mixed curves; inactive = flat fitted curve, though single readings scatter. Starred links: 1 amine or outer side, 2 acyl side, 3 side chain; linkers in the order of their positions; H or OH if unused. Positions of bridges follow the written chain, without caps; N, C: chain ends. Non-standard residues stand in square brackets, D forms with d. Residues, ends and D or L forms follow the SMILES beside them. *: point of attachment. X5 = NC1=N[C@@H]([C@H](N[*:1])C(=O)[*:2])C[C@H](O)N1; ΔAla(Z-3-ureido) = NC(=O)N/C=C(\N)C(=O)O; β3hOrn = NCCC[C@H](N)CC(=O)*; Dap = NC[C@H](N)C(=O)O

Columns and labels:
[1] = qHTS assay to test for compound auto fluorescence at 535 nm (green) in HEK293 cells (AID 720680)
[2] = qHTS assay to test for compound auto fluorescence at 460 nm (blue) in HEK293 cell free culture (AID 720681)
Method in brief: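 Compounds were added to cell-free DMEM with 10% FBS and fluorescence read directly. The blue channel used 405 nm excitation and 460 nm emission, with triamterene as the reference fluorophore.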

[3] = qHTS assay to test for compound auto fluorescence at 535 nm (green) in HEK293 cell free culture (AID 720682)
Method in brief: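 Green-channel intensity (Ex/Em 485/535 nm) was recorded from compound-treated wells containing only DMEM with 10% FBS. Fluorescein provided the equivalency standard.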

[4] = qHTS assay to test for compound auto fluorescence at 590 nm (red) in HEK293 cell free culture (AID 720683)
Method in brief: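 Cell-free wells of DMEM with 10% FBS received compound, and intrinsic fluorescence was read at excitation/emission 540/590 nm. Values expressed as equivalence to Rose Bengal sodium.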

[5] = qHTS assay to test for compound auto fluorescence at 590 nm (red) in HepG2 cell free culture (AID 720684)
Method in brief: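 Compound was pinned into wells holding MEM with 10% FBS and no cells, and red fluorescence was read at Ex/Em 540/590 nm. Signal is expressed as auto fluorescence equivalency relative to Rose Bengal sodium.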

[6] = qHTS assay to test for compound auto fluorescence at 460 nm (blue) in HepG2 cell free culture (AID 720685)
Method in brief: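 Compound (23 nL) or DMSO pinned into cell-free MEM with 10% FBS; blue fluorescence read at 405/460 nm excitation/emission, expressed as auto-fluorescence equivalency to triamterene.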

[7] = qHTS assay to test for compound auto fluorescence at 535 nm (green) in HepG2 cell free culture (AID 720686)
[8] = qHTS assay to test for compound auto fluorescence at 460 nm (blue) in HepG2 cells (AID 720687)
Method in brief: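 HepG2 cells in MEM with 10% FBS, attached overnight at 37 C, were exposed to compound or DMSO for 1 hr at 37 C, 5% CO2. Blue fluorescence was read at 405/460 nm, with triamterene as reference fluorophore.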

[9] = target: Glucocorticoid receptor (Homo sapiens) (UniProt P04150); assay: qHTS assay to identify small molecule agonists of the glucocorticoid receptor (GR) signaling pathway (AID 720691; active = well fitted activation curve with a large enough effect in the signal ratio in the repeat runs, not every such curve was filed as active; the % refers to the signal ratio); details: GR-bla HeLa, beta-lactamase reporter ratio, 18 h; activation: at 62.4 µM (top of the series)
Glucocorticoid receptor (Homo sapiens), sequence (P04150 whole entry, looked up): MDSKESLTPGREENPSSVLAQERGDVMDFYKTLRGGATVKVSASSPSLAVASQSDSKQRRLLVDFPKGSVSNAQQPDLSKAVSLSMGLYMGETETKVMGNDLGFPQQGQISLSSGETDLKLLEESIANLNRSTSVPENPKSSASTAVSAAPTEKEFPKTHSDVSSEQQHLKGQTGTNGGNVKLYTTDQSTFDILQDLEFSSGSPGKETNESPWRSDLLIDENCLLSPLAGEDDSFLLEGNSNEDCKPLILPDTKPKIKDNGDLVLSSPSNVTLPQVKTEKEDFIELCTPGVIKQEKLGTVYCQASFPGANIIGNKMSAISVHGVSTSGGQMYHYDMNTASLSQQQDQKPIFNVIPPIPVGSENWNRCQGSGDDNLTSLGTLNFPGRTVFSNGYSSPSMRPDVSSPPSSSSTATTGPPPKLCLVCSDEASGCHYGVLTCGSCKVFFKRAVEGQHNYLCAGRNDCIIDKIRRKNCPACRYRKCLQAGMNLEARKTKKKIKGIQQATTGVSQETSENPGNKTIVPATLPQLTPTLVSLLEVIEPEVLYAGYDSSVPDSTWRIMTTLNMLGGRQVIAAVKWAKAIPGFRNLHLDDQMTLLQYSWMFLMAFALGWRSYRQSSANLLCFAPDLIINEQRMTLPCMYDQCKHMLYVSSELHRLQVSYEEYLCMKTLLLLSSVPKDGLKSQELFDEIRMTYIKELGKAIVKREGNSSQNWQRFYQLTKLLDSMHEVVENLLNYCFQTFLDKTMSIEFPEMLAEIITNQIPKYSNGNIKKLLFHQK
Method in brief: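 GR-bla HeLa cells (beta-lactamase reporter under glucocorticoid response element) were plated 4 h at 37 C/5% CO2, given compounds in DMSO, and incubated 18 h at 37 C. LiveBLAzer B/G FRET substrate was added for 2 h at room temperature, then fluorescence intensity read.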

Measured: Potency

COc1ccc(C[C@H](N)C(=O)N[C@H]2[C@@H](O)[C@H](n3cnc4c(N(C)C)ncnc43)O[C@@H]2CO)cc1
inactive: [1] | [2] | [3] | [4] | [5] | [6] | [7] | [8]

CC(=O)[C@@]1(O)CC[C@H]2[C@@H]3C=C(Cl)C4=CC(=O)[C@@H]5C[C@@H]5[C@]4(C)[C@H]3CC[C@@]21C
inactive: [1] | [2] | [3] | [4] | [5] | [6] | [7] | [8]

CCC(=O)OCC(=O)[C@@]1(OC(=O)CC)[C@@H](C)C[C@H]2[C@@H]3CCC4=CC(=O)C=C[C@]4(C)[C@@]3(F)[C@@H](O)C[C@@]21C
inactive: [1] | [2] | [3] | [4] | [5] | [6] | [7] | [8]

CCOC(=O)Nc1ccc2c(c1)N(C(=O)CN(C)C)c1ccccc1CC2
inactive: [1] | [2] | [3] | [4] | [5] | [6] | [7] | [8]

O=C(O)[C@H]1/C(=C/CO)O[C@@H]2CC(=O)N21
inactive: [1] | [2] | [3] | [4] | [5] | [6] | [7] | [8]

C=C1CC[C@H](O)CC1=C/C=C1\CCC[C@]2(C)[C@@H]([C@H](C)CC[C@@H](O)C(C)(C)O)CC[C@@H]12
inactive: [1] | [2] | [3] | [4] | [5] | [6] | [7] | [8]

CCC[C@@H]1C[C@@H](C(=O)N[C@@H]([C@H]2O[C@H](SC)[C@H](O)[C@@H](O)[C@H]2O)[C@H](C)Cl)N(C)C1
inactive: [1] | [2] | [3] | [4] | [5] | [6] | [7] | [8]

CC(O)[C@@H]1NC(=O)[C@H](Cc2ccccc2)NC(=O)[C@H](C(C)O)NC(=O)[C@H](CCCCN)NC(=O)[C@H](Cc2c[nH]c3ccccc23)NC(=O)[C@H](Cc2ccccc2)NC(=O)[C@H](Cc2ccccc2)NC(=O)[C@H](CC(N)=O)NC(=O)[C@H](CCCCN)NC(=O)[C@@H](NC(=O)CNC(=O)[C@H](C)N)CSSC[C@@H](C(=O)O)NC(=O)[C@H](CO)NC1=O (stereo partly drawn)
inactive: [1] | [2] | [3] | [4] | [5] | [6] | [7] | [8]

S=C=Nc1ccc(N=C=S)cc1
inactive: [1] | [2] | [3] | [4] | [5] | [6] | [7] | [8]

CC(C(=O)O)c1ccc(C2CCCCC2)c2ccccc12 (stereo not drawn)
inactive: [1] | [2] | [3] | [4] | [5] | [6] | [7] | [8]

C=CCOc1ccc(CC(=O)O)cc1Cl
inactive: [1] | [2] | [3] | [4] | [5] | [6] | [7] | [8]

CC(C)(C)CC(=O)OCC(=O)[C@@]12OC(C)(C)O[C@@H]1C[C@H]1[C@@H]3CCC4=CC(=O)C=C[C@]4(C)[C@@]3(F)[C@@H](O)C[C@@]12C
inactive: [1] | [2] | [3] | [4] | [5] | [6] | [7] | [8]

CC(=O)Nc1ccc(OC(=O)c2ccccc2O)cc1
inactive: [1] | [2] | [3] | [4] | [5] | [6] | [7] | [8]

CC(=C\c1ccccc1)/C=C1/SC(=S)N(CC(=O)O)C1=O
inactive: [1] | [2] | [3] | [4] | [5] | [6] | [7] | [8]

C/C=C(/CC[C@@H](C)[C@H]1CC[C@H]2C3=CC[C@H]4[C@H](C)[C@@H](O)CC[C@]4(C)[C@H]3CC[C@]12C)C(C)C
inactive: [1] | [2] | [3] | [4] | [5] | [6] | [7] | [8]

OC1OC[C@@H](O)[C@H](O)[C@@H]1O (stereo partly drawn)
inactive: [1] | [2] | [3] | [4] | [5] | [6] | [7] | [8]

CC(O)CN(C)C (stereo not drawn)
inactive: [1] | [2] | [3] | [4] | [5] | [6] | [7] | [8]

CCNC(=O)[C@@H]1CCCN1C(=O)[C@H](CCCN=C(N)N)NC(=O)[C@H](CC(C)C)NC(=O)[C@@H](Cc1c[nH]c2ccccc12)NC(=O)[C@H](Cc1ccc(O)cc1)NC(=O)[C@H](CO)NC(=O)[C@H](Cc1c[nH]c2ccccc12)NC(=O)[C@H](Cc1cnc[nH]1)NC(=O)[C@@H]1CCC(=O)N1
inactive: [1] | [2] | [3] | [4] | [5] | [6] | [7] | [8]

CN1CCc2c(c3ccccc3n2Cc2ccccc2)C1
inactive: [1] | [2] | [3] | [4] | [5] | [6] | [7] | [8]

C=C1CC[C@H](O)CC1=C/C=C1\CCC[C@]2(C)[C@@H]([C@H](C)CCCC(C)(C)O)CC[C@@H]12
inactive: [1] | [2] | [3] | [4] | [5] | [6] | [7] | [8]

O=C(CO)[C@@H](O)[C@H](O)[C@@H](O)C(=O)O
inactive: [1] | [2] | [3] | [4] | [5] | [6] | [7] | [8]

C=C1C(=O)O[C@H]2[C@H]1CC/C(C)=C\CC[C@@]1(C)O[C@@H]21
inactive: [1] | [2] | [3] | [4] | [5] | [6] | [7] | [8]

CCOc1ccc(N=C(C)Nc2ccc(OCC)cc2)cc1
inactive: [1] | [2] | [3] | [4] | [5] | [6] | [7] | [8]

O=C(O)CO.[NH2-].[NH2-].[Pt+2]
inactive: [1] | [2] | [3] | [4] | [5] | [6] | [7] | [8]

CC1CC(OC(=O)C(O)c2ccccc2)CC(C)(C)C1 (stereo not drawn)
inactive: [1] | [2] | [3] | [4] | [5] | [6] | [7] | [8]

CS(=O)(=O)Nc1cc2occ(NC=O)c(=O)c2cc1Oc1ccccc1
inactive: [1] | [2] | [3] | [4] | [5] | [6] | [7] | [8]

c1cnc2cc3c(cc2n1)[C@@H]1CNC[C@H]3C1
inactive: [1] | [2] | [3] | [4] | [5] | [6] | [7] | [8]

C=C1CC[C@@H]2[C@](C)(CO)[C@H](O)CC[C@@]2(C)[C@@H]1C/C=C1/C(=O)OC[C@H]1O
inactive: [1] | [2] | [3] | [4] | [5] | [6] | [7] | [8]

O=[N+]([O-])c1ccc(Oc2ccc(N=C=S)cc2)cc1
inactive: [1] | [2] | [3] | [4] | [5] | [6] | [7] | [8]

C#C[C@]1(O)CC[C@H]2[C@@H]3CCC4=C/C(=N/O)CC[C@@H]4[C@H]3CC[C@@]21CC
inactive: [1] | [2] | [3] | [4] | [5] | [6] | [7] | [8]

CNC[C@@H]1CC[C@@H](N)[C@@H](O[C@H]2[C@H](O)[C@@H](O[C@H]3OC[C@](C)(O)[C@H](NC)[C@H]3O)[C@H](N)C[C@@H]2N)O1
inactive: [1] | [2] | [3] | [4] | [5] | [6] | [7] | [8]

O=S(=O)(O)CCCS(=O)(=O)O
inactive: [1] | [2] | [3] | [4] | [5] | [6] | [7] | [8]

Cc1cccc(Nc2ncccc2C(=O)O)c1C
inactive: [1] | [2] | [3] | [4] | [5] | [6] | [7] | [8]

CC1(C)S[C@@H]2[C@H](NC(=O)[C@H](N)c3ccccc3)C(=O)N2[C@H]1C(=O)OCOC(=O)[C@@H]1N2C(=O)C[C@H]2S(=O)(=O)C1(C)C
inactive: [1] | [2] | [3] | [4] | [5] | [6] | [7] | [8]

NCCC(=O)[N-][C@@H](Cc1cnc[nH]1)C(=O)O.[Zn]
inactive: [1] | [2] | [3] | [4] | [5] | [6] | [7] | [8]

C[N@+]12CCCC[C@@H]1CCC(=C(c1cccs1)c1cccs1)C2
inactive: [1] | [2] | [3] | [4] | [5] | [6] | [7] | [8] | [9]

CCCCC(F)(F)[C@@]1(O)CC[C@H]2[C@@H](CC(=O)[C@@H]2CCCCCCC(=O)O)O1
inactive: [1] | [2] | [3] | [4] | [5] | [6] | [7] | [8] | [9]

c1ccc2c(c1)Sc1ccccc1N2CCN1CCCC1
inactive: [1] | [2] | [3] | [4] | [5] | [6] | [7] | [8] | [9]

CC1(C)C(\C=C/C=C\C=C/C=C2/N(CCCCS(=O)(=O)O)c3ccc4ccccc4c3C2(C)C)=[N+](CCCCS(=O)(=O)[O-])c2ccc3ccccc3c21
inactive: [1] | [2] | [3] | [4] | [5] | [6] | [7] | [8] | [9]

CC#CCC(C)[C@H](O)/C=C/[C@@H]1[C@H]2c3cccc(CCCC(=O)O)c3O[C@H]2C[C@H]1O (stereo partly drawn)
inactive: [1] | [2] | [3] | [4] | [5] | [6] | [7] | [8] | [9]

NCCC[C@H](N)CC(=O)N[C@H]1CNC(=O)[C@H]([C@H]2C[C@H](O)NC(N)=N2)NC(=O)/C(=C/NC(N)=O)NC(=O)[C@H](CO)NC(=O)[C@H](CO)NC1=O (β3hOrn-[Dap]SS[ΔAla(Z-3-ureido)][X5]; lactam 1-C)
inactive: [1] | [2] | [3] | [4] | [5] | [6] | [7] | [8]
